Measurements as given in PubChem BioAssay AID504690 (Sanford-Burnham Center for Chemical Genomics, 2011).
The whole screen tested about 350,000 compounds, of which about 2,700 (0.77%) were called active. The sample holds actives, similar compounds and a random draw of the others, so the mix is not that of the screen. Unmarked numbers belong to inactive results.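 The calls were made as follows: active = inhibition reaching at least a set limit at 20 µM in the primary screen (cut at about 59% in these data); inactive = the rest.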

tested on: glucose-6-phosphate dehydrogenase-6-phosphogluconolactonase (Plasmodium falciparum 3D7); experiment: PfG6PD enzyme inhibitors, primary screen, biochemical, fluorescence intensity, uHTS (AID 504690); details: PfGluPho enzyme, NADPH resazurin-diaphorase fluorescence; at 20 µM; hits give high values;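 also: 0% = DMSO wells with substrate and 100% = DMSO wells lacking glucose-6-phosphate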

For O=C(CSC1c2ccccc2-c2ccccc21)N/N=C/c1ccccc1, the inhibition was 62.4% (active).
With COc1cccc(-c2nc3ccc(N4CCN(C)CC4)cc3[nH]2)c1 the inhibition was 64.4% (active).
With Cc1cc(C)c2c(c1)NP(=S)(c1ccccc1)N2 (stereo not given) the inhibition was 63.6% (active).
In the case of COC(=O)N(c1ccc(OC)cc1)P1(=S)OCCC(C)O1 (stereo not given), the inhibition is reported as 81.9% (active).
In the case of O=C1NC(=O)N(Cc2ccco2)C(=O)/C1=C\c1ccc(-c2ccc(F)cc2)o1, the inhibition is reported as 72% (active).
With O=C1NC(=O)N(c2ccccc2)C(=O)/C1=C/c1ccc([N+](=O)[O-])s1 the inhibition was 64.8% (active).

First: C[C@]12CCCCC1=CC(=O)C1C2CC[C@@]2(C)C1C[C@@H](F)[C@@H]2O (stereo not given in full)
Second: Nc1ccc(C(=O)N/N=C2/CN3CCC2CC3)cc1
The inhibition of the first is higher: -7.47% for the first, -10.7% for the second.

Compared with CCOP(=S)(OCC)SCOC(=O)NCC(=O)OC, CCOP(=O)(OCC)C(NC(=O)c1ccc(C)cc1)C(Cl)(Cl)Cl (stereo not given) is higher in inhibition: -4.03% for the first, 1.69% for the second.

First: COC(=O)C1=C(c2cccc(OCc3ccccc3)c2)C[C@@H]2CC[C@H]1N2C(=O)NCc1ccc(Br)cc1
Second: N#Cc1ccc(Cn2cc(C(=O)c3ccco3)c3ccccc32)cc1
The inhibition of the first is higher: 9.43% for the first, 4.04% for the second.

Going from CN1CCN(c2cc(N3CCNCC3)ccc2[N+](=O)[O-])CC1 to COc1cccc(N2C(=O)NC(=O)/C(=C\c3ccc([N+](=O)[O-])s3)C2=O)c1, the inhibition rises from 1.22% to 56%.

Going from c1ccc(C(CN2CCCCC2)c2ccccc2)cc1 to O=C(CN1CCCCC1)Nc1ccc(Br)cc1C(=O)c1ccccc1Cl, the inhibition rises from -1.44% to 0.87%.

First: COc1ccccc1C1=NCc2nnc(CSC)n2-c2ccc(Cl)cc21
Second: COc1ccc2c(c1)NP(=S)(c1ccccc1)N2 (stereo not given)
The inhibition of the first is lower: -31.3% for the first, 46.5% for the second.

First: C[C@@]1([C@@H](NP(=O)(c2ccccc2)c2ccccc2)c2ccccc2)C[C@H]1CCO
Second: O=C(NCC(c1cccnc1)N1CCN(c2ccccc2)CC1)Oc1ccccc1 (stereo not given)
The inhibition of the first is lower: -0.29% for the first, 7.5% for the second.

Going from Nc1ccc(Cc2ccc(N)c(Cl)c2)cc1Cl to O=C1NC(=O)N(CCc2ccc(F)cc2)C(=O)/C1=C/C=C/c1ccccc1, the inhibition rises from -5.41% to 4.03%.

Going from C/C=C/CC1(CC)C(=O)NC(=S)NC1=O to CCOCCc1c(O)[nH]c(=S)[nH]c1=O, the inhibition rises from -4.76% to 21.3%.

Going from C=CCn1c(O)c(/C=N/N2CCOCC2)c(=O)[nH]c1=S to CCOP(=S)(OCC)C(O)CCCCCn1c(=O)c(F)cn(C2CCCO2)c1=O (stereo not given), the inhibition rises from -2.25% to 11.4%.

First: COc1ccc(N2C(=O)/C(=C/c3ccco3)C(=O)NC2=S)cc1
Second: O=C1NC(=O)N(c2ccc(F)cc2)C(=O)/C1=C/c1ccc2c(c1)CCCN2Cc1ccccc1
The inhibition of the first is higher: 23.2% for the first, 18.3% for the second.

First: CCC1(C)CC(CCNCc2ccc(N(C)C)cc2)(c2ccc(F)cc2)CCO1 (stereo not given)
Second: CC(=O)OC1C2(CC3N4C(=O)C5(CO)SSC4(CC31O)C(=O)N5C)OC(C)C(C)(C)C2=O (stereo not given)
The inhibition of the first is lower: -7.55% for the first, 19.4% for the second.
